# Measurements taken from PubChem BioAssay (Tox21).
# Records with an inconclusive call do not appear. A call without a number means that no potency is given here. The source made the active and inactive calls. Calls follow the shape of the dose curve; as a rule, active = well fitted curve in the direction sought with a large enough effect in the repeat runs; inconclusive = weak or mixed curves; inactive = no such curve, though single readings can be large; an effect the other way counts as inactive or inconclusive.
# Assay: qHTS assay for identifying genotoxic compounds that show differential cytotoxicity against isogenic chicken DT40 cell lines with known DNA damage response pathways - Rev3 mutant cell line (AID 743014); also: nearly all actives have a fitted effect of over 55% in size
# Conditions: chicken DT40 Rev3-/- viability, CellTiter-Glo, 40 h; series mostly up to 68.4 µM
# Potency is read from the fitted curve at half-maximal effect.
row,SMILES,Potency
1,CCCCCCCCCCCSCC(=O)O,inactive
2,CC(=O)OCCC(C)CC(C)(C)C (stereo not drawn),inactive
3,Nc1ccc(N=Nc2ccc(N)cc2)cc1,inactive
4,C=C(C)c1ccccc1,inactive
5,O[C@@H](CNC[C@H](O)[C@H]1CCc2cc(F)ccc2O1)[C@@H]1CCc2cc(F)ccc2O1,13.3 µM (active)
6,CO[C@@H]1[C@@H](OC)[C@H](C)[C@@](O)(CC(=O)O)O[C@H]1[C@H](C)[C@H]1O[C@@]2(CC[C@@](C)([C@H]3CC[C@@](C)([C@@H]4O[C@@H]([C@H]5O[C@](C)(O)[C@H](C)C[C@@H]5C)C[C@@H]4OC4C[C@H](OC)[C@@H](OC)[C@H](C)O4)O3)O2)C[C@H](O)[C@H]1C (stereo partly drawn),0.15 µM (active)
7,COc1ccc(CCN(C)CCCN2CCc3cc(OC)c(OC)cc3CC2=O)cc1OC,inactive
8,O=C(CCS)OCC(COC(=O)CCS)(COC(=O)CCS)COC(=O)CCS,inactive
9,CC(C)OC(=O)c1ccccc1C(=O)OC(C)C,43.3 µM (active)
10,CC(C)C(O)C(C)(C)CO (stereo not drawn),inactive
11,[Cl][Nd]([Cl])[Cl],inactive
12,Cc1ccccc1S(N)(=O)=O,inactive
13,O=C(/C=C/c1ccc([N+](=O)[O-])cc1)c1ccccc1,inactive
14,CCN(Cc1cccc(S(=O)(=O)O)c1)c1ccc(C(=C2C=CC(=[N+](CC)Cc3cccc(S(=O)(=O)O)c3)C=C2)c2ccc(O)cc2S(=O)(=O)[O-])cc1,9.32 µM (active)
15,Cc1c(C2(c3cc(Br)c(O)c(Br)c3C)OS(=O)(=O)c3ccccc32)cc(Br)c(O)c1Br,18.8 µM (active)
16,O=C1c2ccccc2C(=O)c2c(O)ccc(O)c21,inactive

# Assay: qHTS assay for identifying genotoxic compounds that show differential cytotoxicity against isogenic chicken DT40 cell lines with known DNA damage response pathways - Rad54/Ku70 mutant cell line (AID 743015); also: nearly all actives have a fitted effect of over 60% in size
# Conditions: DT40 Rad54/Ku70 mutant viability, CellTiter-Glo, 40 h; series mostly up to 66.8 µM
row,SMILES,Potency
1,COC(=O)c1sccc1S(N)(=O)=O,inactive
2,CCCCCCCCCCCSCC(=O)O,inactive
3,CC(=O)OCCC(C)CC(C)(C)C (stereo not drawn),inactive
4,C=C(C)c1ccccc1,inactive
5,CC/C=C\C/C=C\C/C=C\CCCCCCCC(=O)OCC,70.1 µM (active)
6,O[C@@H](CNC[C@H](O)[C@H]1CCc2cc(F)ccc2O1)[C@@H]1CCc2cc(F)ccc2O1,11.9 µM (active)
7,CCCCCCCC/C=C\CCCCCCCC(=O)OCCO,72.2 µM (active)
8,CO[C@@H]1[C@@H](OC)[C@H](C)[C@@](O)(CC(=O)O)O[C@H]1[C@H](C)[C@H]1O[C@@]2(CC[C@@](C)([C@H]3CC[C@@](C)([C@@H]4O[C@@H]([C@H]5O[C@](C)(O)[C@H](C)C[C@@H]5C)C[C@@H]4OC4C[C@H](OC)[C@@H](OC)[C@H](C)O4)O3)O2)C[C@H](O)[C@H]1C (stereo partly drawn),0.211 µM (active)
9,COc1ccc(CCN(C)CCCN2CCc3cc(OC)c(OC)cc3CC2=O)cc1OC,inactive
10,O=C(CCS)OCC(COC(=O)CCS)(COC(=O)CCS)COC(=O)CCS,inactive
11,COc1cc(S(=O)(=O)Nc2ccccc2)c(OC)cc1N,inactive
12,CCN(Cc1cccc(S(=O)(=O)O)c1)c1ccc(C(=C2C=CC(=[N+](CC)Cc3cccc(S(=O)(=O)O)c3)C=C2)c2ccccc2S(=O)(=O)[O-])cc1,15.4 µM (active)
13,CC(C)C(O)C(C)(C)CO (stereo not drawn),inactive
14,[Cl][Nd]([Cl])[Cl],inactive
15,Cc1ccccc1S(N)(=O)=O,inactive
16,Cc1ccc2c(c1[N+](=O)[O-])C(=O)c1ccccc1C2=O,30 µM (active)
17,COC(=O)C1=C(C)NC(C)=C(C(=O)OC(C)(C)CN(C)CCC(c2ccccc2)c2ccccc2)C1c1cccc([N+](=O)[O-])c1 (stereo not drawn),9.44 µM (active)
18,O=S(=O)(Cl)c1c(Cl)cccc1Cl,inactive
19,O=C(/C=C/c1ccc([N+](=O)[O-])cc1)c1ccccc1,inactive
20,c1ccc(CNc2ncnc3c2ncn3C2CCCCO2)cc1 (stereo not drawn),61.1 µM (active)
21,CC(=O)Oc1cccc(O)c1,inactive
22,O=C(O)c1cc(Cl)cc(Cl)c1O,inactive
23,CCN(Cc1cccc(S(=O)(=O)O)c1)c1ccc(C(=C2C=CC(=[N+](CC)Cc3cccc(S(=O)(=O)O)c3)C=C2)c2ccc(O)cc2S(=O)(=O)[O-])cc1,11.7 µM (active)
24,Cc1c(C2(c3cc(Br)c(O)c(Br)c3C)OS(=O)(=O)c3ccccc32)cc(Br)c(O)c1Br,18.8 µM (active)
25,O=C1c2ccccc2C(=O)c2c(O)ccc(O)c21,7.7 µM (active)
26,COc1cc(OC)c2ccc(=O)oc2c1,68.6 µM (active)

# Assay: qHTS assay to identify small molecule antagonists of the androgen receptor (AR) signaling pathway - cell viability counter screen (AID 743033; also: nearly all actives have a fitted effect of over 45% in size)
# Conditions: AR-bla HEK293 viability, CellTiter-Glo luminescence, 16 h; series mostly up to 58.5 µM
row,SMILES,Potency
1,COC(=O)c1sccc1S(N)(=O)=O,inactive
2,O=C(c1ccccc1)c1ccc(O)cc1,inactive
3,CC(C)(O)c1coc(S(=O)(=O)NC(=O)Nc2c3c(cc4c2CCC4)CCC3)c1,inactive
4,CCCCCCCCCCCSCC(=O)O,inactive
5,CC(=O)OCCC(C)CC(C)(C)C (stereo not drawn),inactive
6,Nc1ccc(N=Nc2ccc(N)cc2)cc1,inactive
7,C=C(C)c1ccccc1,inactive
8,CC/C=C\C/C=C\C/C=C\CCCCCCCC(=O)OCC,inactive
9,CCCCCCCC/C=C\CCCCCCCC(=O)OCCO,inactive
10,COc1ccc(CCN(C)CCCN2CCc3cc(OC)c(OC)cc3CC2=O)cc1OC,inactive
11,O=C(CCS)OCC(COC(=O)CCS)(COC(=O)CCS)COC(=O)CCS,inactive
12,COc1cc(S(=O)(=O)Nc2ccccc2)c(OC)cc1N,inactive
13,O=C(O)c1cccc(C[C@@H]2COc3ccc(OCc4nc5cc(F)ccc5s4)cc3[C@@H]2O)c1,inactive
14,CC(C)OC(=O)c1ccccc1C(=O)OC(C)C,inactive
15,CC(C)C(O)C(C)(C)CO (stereo not drawn),inactive
16,[Cl][Nd]([Cl])[Cl],inactive

row,SMILES,Potency
1,Cc1ccccc1S(N)(=O)=O,inactive
2,Cc1ccc2c(c1[N+](=O)[O-])C(=O)c1ccccc1C2=O,inactive
3,CCN(CC)CCOC(=O)C(c1ccccc1)c1ccccc1,inactive
4,COC(=O)C1=C(C)NC(C)=C(C(=O)OC(C)(C)CN(C)CCC(c2ccccc2)c2ccccc2)C1c1cccc([N+](=O)[O-])c1 (stereo not drawn),inactive
5,O=S(=O)(Cl)c1c(Cl)cccc1Cl,inactive
6,O=C(/C=C/c1ccc([N+](=O)[O-])cc1)c1ccccc1,inactive
7,c1ccc(CNc2ncnc3c2ncn3C2CCCCO2)cc1 (stereo not drawn),inactive
8,CC(=O)Oc1cccc(O)c1,inactive
9,O=C(O)c1cc(Cl)cc(Cl)c1O,inactive
10,CS(=O)(=O)c1ccc([C@@H](C[C@H]2CCC(=O)C2)C(=O)Nc2cnccn2)cc1Cl,inactive
11,Cc1c(C2(c3cc(Br)c(O)c(Br)c3C)OS(=O)(=O)c3ccccc32)cc(Br)c(O)c1Br,16.9 µM (active)
12,O=C1c2ccccc2C(=O)c2c(O)ccc(O)c21,inactive
13,Nc1c(Cl)cc(Cl)cc1[N+](=O)[O-],inactive
14,CC(C)(C)C(O)/C=C/c1ccc2c(c1)OCO2 (stereo not drawn),inactive
15,COc1cc(OC)c2ccc(=O)oc2c1,inactive
